Test results as given in the supplement of paper PMC6555819.

System: RARg homodimer (NR concentration 270 nM)
Experiment: PBM binding z-score (relative to random genomic background probes); higher = stronger binding; sequences stand for … in GC…GCGATTGACAGCGTAGAATGAAGG
Method in brief: (§1)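 Each nuclear receptor dimer, without ligand, was incubated for 1 h on custom Agilent 4×180K protein-binding microarrays. Binding was detected with antibodies against each partner (one per run), and scanned fluorescence was regression-normalized. The binding z-scores are referenced to random human genomic background probes.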

First: CCTAACAGGCCAATCTGGGTCACTCAAGGCTTGA
Second: CTCGAAAGGTCGTGCTCAGGTGAGTTTACCAAAC
The PBM binding z-score of the first is lower: 1.75 for the first, 4.34 for the second.

Going from CCAACTGGGGCAAGGTTACCATAACGCACAGCCA to TCTATTAGTTTATTAGGGCAACCGAAACAGCGGA, the PBM binding z-score falls from 1.56 to 1.09.

First: GCGACTGGGGCCTCAGCAGGTTACCATAACTTAA
Second: TCGAGTACGTTAGGGGCATTCAGAATGGCGTCGA
The PBM binding z-score of the first is lower: -0.568 for the first, -0.0328 for the second.

Going from CGTCCAAGGTCATAGGAGGTCGGTGAAGACAGAT to AGTCAAAGTTCATCTAGGTACCGTAAGATATGCT, the PBM binding z-score falls from 6.48 to 5.76.

Compared with CGTCAAAGTTCAACTAGGGTAACGTAAAGCACGC, TCGAGTAGCTTAGTCGGGGCATTCAGCCAACATA is lower in PBM binding z-score: 6.62 for the first, -1.05 for the second.

Going from GCATATAGGTGATACAAGGTGAAAGTCCGATTGT to CCTACTGGGCCATCAGGTCATAGATATCAACGTT, the PBM binding z-score rises from 0.702 to 1.95.

First: ATCTCTAGGTAACCAAGTTCCGTGAATGCCGAAC
Second: CCTAGCAGGCCAATCAGGGTCACTCAAGGCTTGA
The PBM binding z-score of the first is lower: 0.215 for the first, 2.02 for the second.

First: ATCTCTAGGTAACCCAGTTCAGTGAATGCCGAAC
Second: CAAACTAGGTCACAGAGGTCAAAGCCCGTGCGTA
The PBM binding z-score of the first is lower: 0.439 for the first, 7.63 for the second.

Going from CAAACTAGGTCACGACAGGTCAAAGTCGAATGAC to CCTGCTAGGTCAATAGTCAGCTAAAGCAGCTCGC, the PBM binding z-score falls from 6.78 to 3.91.

Going from GGAAGGAGGGCAAAGTTGATAGCATCTGTCGACG to TCATATAGGTACAGGTGAAAGTCGAACGATATGA, the PBM binding z-score falls from 1.55 to 0.834.

Compared with CGAACGAGGGCATCAGTTGATAGCAAATGCCGAT, AGAACGAGGGCAATGAGTTAATAGCACGGGTGGC is lower in PBM binding z-score: 1.83 for the first, 1.51 for the second.

Compared with CAAACTAGGTCAAGGTCAAGGTCGGTTTGTGCCA, CGTCAAAGTTCAAGATAACGTAACAGAAAGCAGC is lower in PBM binding z-score: 7.34 for the first, 6.09 for the second.

First: CCTAGTTGGTCAAGGTCACACAAGCTATAGGTAC
Second: GCAGGCAGGTGAAACGCAGGTAACTCAGGGTGGC
The PBM binding z-score of the first is higher: 4.89 for the first, 0.484 for the second.

First: CGAACTAGGTTATTGACAGGACAGTGAATAGTAA
Second: CGAACTAGGTCATTGACAGGACACTGAATAGTAA
The PBM binding z-score of the first is lower: 0.618 for the first, 3.84 for the second.

Compared with CGTCAAGGTTCAACTAAGGTAACGTAAAGCACGC, CTCGAAAGGTCGGTCGAGGTGAGTATACGGATAA is higher in PBM binding z-score: 2.98 for the first, 3.3 for the second.

First: TCAGACAGATGAAGGTAACTCAGGTACGCAGTCG
Second: CGAACGAGGGCATGAGTTAATAGCAAATGCCGAT
The PBM binding z-score of the first is lower: 0.197 for the first, 1.61 for the second.

First: GCTTGTAGATCAGGGTTAAGAAAGACTAAGCTAA
Second: AATAGCAGGCCAAGTTTGGGTCACTCAAACAAAG
The PBM binding z-score of the first is lower: 0.152 for the first, 1.67 for the second.

Going from GCGACTGGGGCATCAGCATGTTACCATAACTTAA to CGTCCAAGGTTAGCAGGTCAGTGAAAGCGACGTG, the PBM binding z-score rises from 0.143 to 2.6.

Going from ATCTCTAGGTAAGACTAAGTTCAGTGAAGAACGC to GCTTACGGGTCATAGGTTATAGCATGAATAGAAT, the PBM binding z-score rises from 0.697 to 3.83.

TGAATAAGGTTAAAGATCAGGGAACGTGGCGTCG showed a PBM binding z-score of 1.72.

System: RXRa DBDmut IVT, anti-RXR (DBD mutation: RXRa K156A/R161A, NR concentration 90 nM)
Experiment: as above
Method in brief: as §1

First: CCTAACAGGCCAATCTGGGTCACTCAAGGCTTGA
Second: CTCGAAAGGTCGTGCTCAGGTGAGTTTACCAAAC
The PBM binding z-score of the first is lower: 0.498 for the first, 2.46 for the second.

First: CCAACTGGGGCAAGGTTACCATAACGCACAGCCA
Second: TCTATTAGTTTATTAGGGCAACCGAAACAGCGGA
The PBM binding z-score of the first is lower: -0.0848 for the first, 1.92 for the second.

Compared with GCGACTGGGGCCTCAGCAGGTTACCATAACTTAA, TCGAGTACGTTAGGGGCATTCAGAATGGCGTCGA is higher in PBM binding z-score: -0.479 for the first, 3.64 for the second.

First: CGTCCAAGGTCATAGGAGGTCGGTGAAGACAGAT
Second: AGTCAAAGTTCATCTAGGTACCGTAAGATATGCT
The PBM binding z-score of the first is lower: 3.77 for the first, 4.67 for the second.

Compared with CGTCAAAGTTCAACTAGGGTAACGTAAAGCACGC, TCGAGTAGCTTAGTCGGGGCATTCAGCCAACATA is lower in PBM binding z-score: 4.69 for the first, -0.135 for the second.

Compared with GCATATAGGTGATACAAGGTGAAAGTCCGATTGT, CCTACTGGGCCATCAGGTCATAGATATCAACGTT is lower in PBM binding z-score: 0.341 for the first, -0.116 for the second.

Going from ATCTCTAGGTAACCAAGTTCCGTGAATGCCGAAC to CCTAGCAGGCCAATCAGGGTCACTCAAGGCTTGA, the PBM binding z-score rises from 0.0901 to 0.629.

Compared with ATCTCTAGGTAACCCAGTTCAGTGAATGCCGAAC, CAAACTAGGTCACAGAGGTCAAAGCCCGTGCGTA is higher in PBM binding z-score: 0.564 for the first, 3.22 for the second.

First: CAAACTAGGTCACGACAGGTCAAAGTCGAATGAC
Second: CCTGCTAGGTCAATAGTCAGCTAAAGCAGCTCGC
The PBM binding z-score of the first is higher: 2.05 for the first, 1.56 for the second.

Compared with GGAAGGAGGGCAAAGTTGATAGCATCTGTCGACG, TCATATAGGTACAGGTGAAAGTCGAACGATATGA is lower in PBM binding z-score: 1.37 for the first, 0.797 for the second.

First: CGAACGAGGGCATCAGTTGATAGCAAATGCCGAT
Second: AGAACGAGGGCAATGAGTTAATAGCACGGGTGGC
The PBM binding z-score of the first is higher: 2.49 for the first, 1.74 for the second.

Compared with CAAACTAGGTCAAGGTCAAGGTCGGTTTGTGCCA, CGTCAAAGTTCAAGATAACGTAACAGAAAGCAGC is higher in PBM binding z-score: 2.79 for the first, 4.52 for the second.

Going from CCTAGTTGGTCAAGGTCACACAAGCTATAGGTAC to GCAGGCAGGTGAAACGCAGGTAACTCAGGGTGGC, the PBM binding z-score falls from 2.26 to -0.721.

Going from CGAACTAGGTTATTGACAGGACAGTGAATAGTAA to CGAACTAGGTCATTGACAGGACACTGAATAGTAA, the PBM binding z-score rises from 0.59 to 2.58.

Going from CGTCAAGGTTCAACTAAGGTAACGTAAAGCACGC to CTCGAAAGGTCGGTCGAGGTGAGTATACGGATAA, the PBM binding z-score falls from 4.42 to 0.728.

Compared with TCAGACAGATGAAGGTAACTCAGGTACGCAGTCG, CGAACGAGGGCATGAGTTAATAGCAAATGCCGAT is higher in PBM binding z-score: 1.34 for the first, 2.14 for the second.

Going from GCTTGTAGATCAGGGTTAAGAAAGACTAAGCTAA to AATAGCAGGCCAAGTTTGGGTCACTCAAACAAAG, the PBM binding z-score falls from 0.053 to -0.564.

Compared with GCGACTGGGGCATCAGCATGTTACCATAACTTAA, CGTCCAAGGTTAGCAGGTCAGTGAAAGCGACGTG is higher in PBM binding z-score: 0.363 for the first, 0.446 for the second.

First: ATCTCTAGGTAAGACTAAGTTCAGTGAAGAACGC
Second: GCTTACGGGTCATAGGTTATAGCATGAATAGAAT
The PBM binding z-score of the first is lower: 0.96 for the first, 2.34 for the second.

With TGAATAAGGTTAAAGATCAGGGAACGTGGCGTCG the PBM binding z-score was 0.599.
